# According to PubChem BioAssay (NCATS):
# Values without a mark were called inactive. Inconclusive results are not listed. Active and inactive are the calls of the source. Unless noted, calls come from the whole dose curve; as a rule, active = well fitted curve in either direction with a large enough effect (not every such curve was filed as active); inconclusive = small, poorly fitted or top-dose-only effect, or another doubt; inactive = flat fitted curve, though single readings scatter.
# How the values were obtained:
# [1] = target: Lysosomal acid glucosylceramidase (Homo sapiens) (UniProt P04062); experiment: Glucocerebrosidase-p2 (AID 348; in the data active = potency below about 10 µM; note: potency is the fitted concentration of half-maximal effect); details: purified GBA, blue fluorogenic substrate, 40 min
# Chain of Lysosomal acid glucosylceramidase (Homo sapiens) (P04062 whole entry, looked up): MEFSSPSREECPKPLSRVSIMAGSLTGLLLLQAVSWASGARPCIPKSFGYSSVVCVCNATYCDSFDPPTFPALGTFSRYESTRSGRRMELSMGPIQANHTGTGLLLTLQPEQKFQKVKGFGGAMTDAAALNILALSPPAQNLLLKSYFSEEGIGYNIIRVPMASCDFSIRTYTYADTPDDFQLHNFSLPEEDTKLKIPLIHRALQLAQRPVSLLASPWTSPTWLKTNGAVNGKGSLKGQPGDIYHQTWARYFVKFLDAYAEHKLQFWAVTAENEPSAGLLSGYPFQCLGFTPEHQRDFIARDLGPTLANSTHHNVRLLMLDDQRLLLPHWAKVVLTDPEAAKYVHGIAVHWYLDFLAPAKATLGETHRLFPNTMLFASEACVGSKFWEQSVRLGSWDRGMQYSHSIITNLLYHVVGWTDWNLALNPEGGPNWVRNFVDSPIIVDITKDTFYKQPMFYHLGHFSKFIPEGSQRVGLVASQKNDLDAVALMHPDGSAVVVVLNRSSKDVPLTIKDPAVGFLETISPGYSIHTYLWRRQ
# Summary of the method: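 Normal human glucocerebrosidase (0.2 nM) with blue fluorogenic substrate (80 uM final) in citrate/phosphate pH 5.9 with 10mM sodium taurocholate, 0.01% tween-20; 40 min RT, NaOH/glycine stop; fluorescence Ex 365/Em 440; AC50 from a titration from 0.6 nM upwards.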
# [2] = target: Cytochrome P450 1A2 (Homo sapiens) (UniProt P05177); experiment: p450-cyp1a2 (AID 410; calls by dose curve; note: potency is the fitted concentration of half-maximal effect;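 for activity change, negative = inhibition: -100% = full effect of reference inhibitor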); details: recombinant CYP1A2, luciferin-ME demethylation, luminescence; series mostly up to 57 µM
# Chain of Cytochrome P450 1A2 (Homo sapiens) (P05177 whole entry, looked up): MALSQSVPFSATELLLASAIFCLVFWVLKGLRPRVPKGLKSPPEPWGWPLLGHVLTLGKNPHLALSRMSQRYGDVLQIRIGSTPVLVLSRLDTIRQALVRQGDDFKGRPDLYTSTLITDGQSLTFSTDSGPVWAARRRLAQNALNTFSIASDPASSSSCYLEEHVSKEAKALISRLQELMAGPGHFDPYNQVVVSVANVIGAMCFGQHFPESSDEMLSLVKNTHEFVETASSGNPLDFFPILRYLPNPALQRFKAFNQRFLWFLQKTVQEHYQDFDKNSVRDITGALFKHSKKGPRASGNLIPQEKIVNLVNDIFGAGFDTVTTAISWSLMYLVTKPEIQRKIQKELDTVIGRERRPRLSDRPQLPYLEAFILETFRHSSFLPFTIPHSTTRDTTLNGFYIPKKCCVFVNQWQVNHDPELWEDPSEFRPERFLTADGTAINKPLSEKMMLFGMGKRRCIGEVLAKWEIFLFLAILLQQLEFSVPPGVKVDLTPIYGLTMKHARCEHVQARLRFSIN
# Summary of the method: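 Luminescent demethylation readout: Luciferin-ME (100uM, equal to Km) turned over by 20nM CYP1A2 for 60 min at room temperature after NADPH regeneration addition, following 10 min compound preincubation. Normalization used 57 uM furafylline as full inhibition.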
# [3] = NFAT Signaling Pathway (AID 444); details: Jurkat NFAT-bla M1, carbachol, beta-lactamase ratio, 5 h; at 7.69 µM (top of the series) unless noted;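 note: carbachol stimulus at about its EC50 of 1 µM final; % is set by controls: 0 for no effect and ±100 for the full control effect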
# Summary of the method: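 Jurkat cells with NFAT-driven β-lactamase reporter and co-expressed M1 receptor, stimulated with carbachol (final 1 uM, ~EC50), compound titration, 5 h at 37 °C. CCF4 loaded 1 h at RT; 460/530 nm ratio gave %activity and AC50.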
# [4] = Stat Signaling Pathway (AID 446); details: ME-180 SIE beta-lactamase reporter, IL-6 stimulated, 5 h; at 7.69 µM (top of the series) unless noted;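 note: ME-180 cervical cancer cells given 40 pM IL-6 alongside compound; SIE-controlled beta-lactamase reporter measured as 460/530 nm FRET emission ratio; % is set by controls: 0 for no effect and ±100 for the full control effect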
# Summary of the method: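 FRET read-out (405 nm excitation, 460/530 nm emission) of a beta-lactamase reporter under a STAT-inducible element in ME-180 cervical carcinoma cells. Cells with compound receive 40 pM IL-6 for 5 h. Values are normalised to AC90 stimulation and AC90 JAK-inhibitor controls.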
# [5] = target: Glucocorticoid receptor (Homo sapiens) (UniProt P04150); experiment: GR-EFC Redistribution (AID 451; calls by dose curve; note: potency is the fitted concentration of half-maximal effect); details: CHO-K1 GR-EFC translocation, beta-gal luminescence, 2 h
# Chain of Glucocorticoid receptor (Homo sapiens) (P04150 whole entry, looked up, the tested form may be a part): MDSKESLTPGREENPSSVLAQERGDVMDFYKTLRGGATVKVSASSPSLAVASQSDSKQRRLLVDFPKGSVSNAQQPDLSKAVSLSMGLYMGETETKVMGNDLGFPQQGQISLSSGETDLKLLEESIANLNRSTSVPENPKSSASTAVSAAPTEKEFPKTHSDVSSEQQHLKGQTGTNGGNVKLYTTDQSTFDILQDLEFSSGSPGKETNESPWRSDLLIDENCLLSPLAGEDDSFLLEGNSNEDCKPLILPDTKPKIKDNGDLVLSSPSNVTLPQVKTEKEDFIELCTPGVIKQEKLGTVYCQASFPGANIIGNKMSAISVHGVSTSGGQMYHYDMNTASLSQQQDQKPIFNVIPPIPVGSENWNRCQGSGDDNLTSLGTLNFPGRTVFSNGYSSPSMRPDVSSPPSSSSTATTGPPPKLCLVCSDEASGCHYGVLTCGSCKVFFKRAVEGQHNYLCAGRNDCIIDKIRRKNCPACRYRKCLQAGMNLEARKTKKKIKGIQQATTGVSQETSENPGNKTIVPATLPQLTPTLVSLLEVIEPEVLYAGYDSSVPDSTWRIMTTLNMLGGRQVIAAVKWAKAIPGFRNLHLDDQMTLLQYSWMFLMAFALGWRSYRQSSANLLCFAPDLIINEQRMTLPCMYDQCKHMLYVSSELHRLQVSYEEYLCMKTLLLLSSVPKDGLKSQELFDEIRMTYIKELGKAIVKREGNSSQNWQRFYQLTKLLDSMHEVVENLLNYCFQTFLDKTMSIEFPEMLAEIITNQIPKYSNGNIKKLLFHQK
# Summary of the method: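 CHO-K1 cells expressing nuclear EA and GR-ED fragments of b-gal; compounds titrated up to 46 uM final, 2 h at 37 C. GR nuclear translocation read as complemented b-gal luminescence after 1 h RT detection.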
# [6] = target: Mitogen-activated protein kinase 10 (Mus musculus) (UniProt Q61831); experiment: JNK3 AlphaScreen Assay (AID 530); details: JNK3 lysate, c-Jun phosphorylation; series mostly up to 57.1 µM;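 note: kinase came from lysate of stimulated human HepG2 cells; signal reports phosphorylation of biotinylated GST-cJun 1-79 at Ser73 with 10 µM ATP; % is set by controls: 0 for no effect and ±100 for the full control effect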
# Summary of the method: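 Activity was read by AlphaScreen after JNK3-containing HepG2 lysate (cytokine pre-activated) phosphorylated biotinylated GST-cJun with 10 uM ATP at room temperature. Phospho-Ser73 cJun antibody with Protein-A acceptor beads provided detection.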
# [7] = target: Cytochrome P450 3A4 (Homo sapiens) (UniProt P08684); experiment: qHTS Assay for Inhibitors and Substrates of Cytochrome P450 3A4 (AID 884; active = well fitted curve in the direction sought with a large enough effect; an effect the other way counts as inactive or inconclusive; note: nearly all actives have a fitted effect of over 50% in size; note: potency is the fitted concentration of half-maximal effect); details: recombinant CYP3A4, Luciferin-PPXE luminescence; series mostly up to 57.1 µM
# Chain of Cytochrome P450 3A4 (Homo sapiens) (P08684 whole entry, looked up): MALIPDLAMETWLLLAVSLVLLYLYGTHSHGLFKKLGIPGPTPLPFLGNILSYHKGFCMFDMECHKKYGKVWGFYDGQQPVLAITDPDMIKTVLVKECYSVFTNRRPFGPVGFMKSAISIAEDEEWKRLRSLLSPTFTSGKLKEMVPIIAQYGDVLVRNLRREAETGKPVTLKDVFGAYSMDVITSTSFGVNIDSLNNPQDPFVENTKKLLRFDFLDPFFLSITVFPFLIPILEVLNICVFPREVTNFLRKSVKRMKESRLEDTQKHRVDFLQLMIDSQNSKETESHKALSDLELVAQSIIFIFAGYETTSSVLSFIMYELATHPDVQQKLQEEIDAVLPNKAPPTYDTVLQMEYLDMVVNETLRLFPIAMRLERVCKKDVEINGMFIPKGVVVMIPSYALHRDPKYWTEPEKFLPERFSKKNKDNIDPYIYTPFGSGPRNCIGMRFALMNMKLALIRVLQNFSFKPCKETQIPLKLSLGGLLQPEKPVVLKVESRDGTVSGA
# Summary of the method: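 Luminescent readout of luciferin produced by CYP3A4 (20 nM) dealkylation of Luciferin-PPXE, 25 uM (its KM). NADPH-driven reaction ran 60 min at RT after 10 min compound preincubation; data scaled to 57 uM ketoconazole as 100% inhibition.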
# [8] = target: Cytochrome P450 3A4 (Homo sapiens) (UniProt P08684); experiment: qHTS Assay for Activators of Cytochrome P450 3A4 (AID 885; active = well fitted curve in the direction sought with a large enough effect; an effect the other way counts as inactive or inconclusive; note: nearly all actives have a fitted effect of over 65% in size); details: recombinant CYP3A4, Luciferin-PPXE luminescence, 60 min; series mostly up to 57.1 µM
# Summary of the method: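 Luminescent readout of luciferin formed from 25 uM Luciferin-PPXE (KM level) by 20 nM CYP3A4 in 200 mM KPO4, with 60 min NADPH-driven reaction at room temperature after 10 min compound exposure. Ketoconazole (57 uM) defined 100% inhibition.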
# [9] = target: Cytochrome P450 2D6 (Homo sapiens) (UniProt P10635); experiment: qHTS Assay for Inhibitors and Substrates of Cytochrome P450 2D6 (AID 891; active = well fitted curve in the direction sought with a large enough effect; an effect the other way counts as inactive or inconclusive; note: potency is the fitted concentration of half-maximal effect; nearly all actives have a fitted effect of over 60% in size); details: recombinant CYP2D6, luciferin-ME EGE luminescence; series mostly up to 57.1 µM
# Chain of Cytochrome P450 2D6 (Homo sapiens) (P10635 whole entry, looked up): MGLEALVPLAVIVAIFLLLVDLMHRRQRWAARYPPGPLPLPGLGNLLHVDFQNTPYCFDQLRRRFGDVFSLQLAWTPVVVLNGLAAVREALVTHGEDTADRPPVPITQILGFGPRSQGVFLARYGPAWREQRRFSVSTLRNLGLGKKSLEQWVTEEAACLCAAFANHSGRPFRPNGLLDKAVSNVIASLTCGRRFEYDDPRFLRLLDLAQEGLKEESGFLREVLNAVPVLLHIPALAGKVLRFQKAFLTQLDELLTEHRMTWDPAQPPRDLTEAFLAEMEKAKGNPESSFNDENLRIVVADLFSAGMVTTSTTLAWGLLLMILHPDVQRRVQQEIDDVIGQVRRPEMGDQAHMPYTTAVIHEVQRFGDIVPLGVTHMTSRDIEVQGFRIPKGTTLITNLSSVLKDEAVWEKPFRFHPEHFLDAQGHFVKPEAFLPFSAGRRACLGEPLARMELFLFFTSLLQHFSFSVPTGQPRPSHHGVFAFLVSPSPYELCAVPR
# Summary of the method: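 Luminescent read-out of luciferin formed by 5 nM human CYP2D6 demethylating 30 uM Luciferin-ME EGE (Km level) over 60 min at room temperature after NADPH regeneration addition. Data normalized to full inhibition by 1.43 uM quinidine.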
# [10] = Primary qHTS for small molecule stabilizers of the endoplasmic reticulum resident proteome: Secreted ER Calcium Modulated Protein (SERCaMP) assay (AID 1508630; active = well fitted curve in the direction sought with a large enough effect; an effect the other way counts as inactive or inconclusive; note: % is set by controls: 0 for no effect and ±100 for the full control effect); details: SH-SY5Y GLuc-SERCaMP (Gaussia luciferase released on ER calcium loss) secretion, thapsigargin, luminescence; series mostly up to 38.4 µM
# Summary of the method: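 The SH-SY5Y reporter protocol was run at 3 concentrations up to 38.3 uM (primary) or 11 concentrations (follow-up): 16 h compound, 100 nM thapsigargin for 4 h, then extracellular luciferase luminescence.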
# [11] = target: Glucocorticoid receptor (Homo sapiens) (UniProt P04150); experiment: GR-GFP Redistribution (AID 450;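 active = compounds whose dose series gives a full or clear partial fitted curve of increased nuclear translocation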; note: potency is the fitted concentration of half-maximal effect); details: U2OS GR-GFP nuclear translocation, laser cytometry, 2 h
# [12] = target: 3',5'-cyclic-AMP phosphodiesterase 4B (Homo sapiens) (UniProt Q07343); experiment: qHTS Assay for Inhibitors of PDE-IV (AID 607; active = well fitted activation curve with a large enough effect in the main read-out, with a control signal flat, not every such curve was filed as active; note: % of control where 0% means no effect); details: HEK293 ACTOne CNG channel cells, membrane potential fluorescence; series mostly up to 22.9 µM
# Chain of 3',5'-cyclic-AMP phosphodiesterase 4B (Homo sapiens) (Q07343 whole entry, looked up): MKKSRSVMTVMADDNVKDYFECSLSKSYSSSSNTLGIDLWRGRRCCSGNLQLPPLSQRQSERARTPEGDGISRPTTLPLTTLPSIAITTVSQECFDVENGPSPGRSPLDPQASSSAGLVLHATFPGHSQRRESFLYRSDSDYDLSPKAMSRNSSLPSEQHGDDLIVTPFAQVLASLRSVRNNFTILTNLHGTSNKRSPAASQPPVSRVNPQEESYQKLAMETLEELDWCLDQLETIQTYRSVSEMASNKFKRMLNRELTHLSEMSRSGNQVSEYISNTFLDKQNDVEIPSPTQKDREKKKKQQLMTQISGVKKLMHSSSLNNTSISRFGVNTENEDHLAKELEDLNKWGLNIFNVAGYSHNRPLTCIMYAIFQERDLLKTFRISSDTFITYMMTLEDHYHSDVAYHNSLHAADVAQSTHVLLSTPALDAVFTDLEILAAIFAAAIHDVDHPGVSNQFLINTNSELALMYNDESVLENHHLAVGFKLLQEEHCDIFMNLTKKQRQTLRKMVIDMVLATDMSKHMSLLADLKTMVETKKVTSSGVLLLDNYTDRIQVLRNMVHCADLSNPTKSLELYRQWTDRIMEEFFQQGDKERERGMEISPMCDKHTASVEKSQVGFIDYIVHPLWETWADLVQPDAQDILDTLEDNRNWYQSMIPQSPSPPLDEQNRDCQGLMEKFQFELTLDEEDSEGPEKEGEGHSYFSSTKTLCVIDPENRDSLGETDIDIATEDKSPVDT
# Summary of the method: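 Cell-based read-out of cAMP via a modified cyclic nucleotide-gated channel and membrane potential dye (535/590 nm) in HEK293 cells expressing PDE4 endogenously. Compounds tested up to 22.9 uM final; 100 uM RO 20-1724 reference.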
# [13] = target: Cytochrome P450 2C19 (Homo sapiens) (UniProt P33261); experiment: qHTS Assay for Inhibitors and Substrates of Cytochrome P450 2C19 (AID 899; active = well fitted curve in the direction sought with a large enough effect; an effect the other way counts as inactive or inconclusive; note: potency is the fitted concentration of half-maximal effect; nearly all actives have a fitted effect of over 60% in size); details: recombinant CYP2C19, luciferin-H EGE luminescence; series mostly up to 57.1 µM
# Chain of Cytochrome P450 2C19 (Homo sapiens) (P33261 whole entry, looked up): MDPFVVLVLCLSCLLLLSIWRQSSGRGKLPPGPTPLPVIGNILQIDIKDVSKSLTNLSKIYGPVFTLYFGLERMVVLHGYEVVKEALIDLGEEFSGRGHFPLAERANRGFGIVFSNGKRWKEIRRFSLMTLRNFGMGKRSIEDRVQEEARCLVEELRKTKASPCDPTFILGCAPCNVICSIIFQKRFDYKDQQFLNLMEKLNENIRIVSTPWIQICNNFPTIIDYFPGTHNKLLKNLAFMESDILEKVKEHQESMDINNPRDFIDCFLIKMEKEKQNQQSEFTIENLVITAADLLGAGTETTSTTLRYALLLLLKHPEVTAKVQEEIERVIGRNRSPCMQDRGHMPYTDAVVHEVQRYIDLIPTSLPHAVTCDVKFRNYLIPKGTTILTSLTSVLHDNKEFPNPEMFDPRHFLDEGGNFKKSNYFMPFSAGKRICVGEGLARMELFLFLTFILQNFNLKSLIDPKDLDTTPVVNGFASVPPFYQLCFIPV
# Summary of the method: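 Signal comes from luciferase acting on luciferin released by CYP2C19-mediated hydroxylation of Luciferin-H EGE, 10uM (KM). Assay mix: 5nM enzyme, 50mM KPO4; 60 min at 37C with NADPH regeneration. Data normalized against 57uM ketoconazole.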
# [14] = Confirmation and Secondary Assay for Modulators of Hemoglobin Beta Chain Splicing at IVS2 654 locus (AID 910; active = well fitted curve in the direction sought with a large enough effect; an effect the other way counts as inactive or inconclusive;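 note: HeLa cells stably carrying EGFP split by mutant beta-globin IVS2-654 intron; % of control where 0% means no effect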); details: HeLa EGFP-654 splicing reporter, GFP fluorescence, 48 h; series mostly up to 38.3 µM
# Summary of the method: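 HeLa cells stably expressing EGFP interrupted by β-globin IVS2-654 intron, seeded overnight in Opti-MEM/2% FCS, then treated 2 days at 37 °C. Restored splicing read as total peak GFP intensity per well by laser scanning cytometry (488 nm excitation, 500–520 nm emission); 500 nM antisense PNA as control.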
# [15] = Confirmation and Secondary Assay for Modulators of Hemoglobin Beta Chain Splicing at IVS2 705 locus (AID 930; active = well fitted curve in the direction sought with a large enough effect; an effect the other way counts as inactive or inconclusive;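 note: HeLa cells stably expressing the EGFP-705 splicing reporter; GFP fluorescence per well restored by corrected splicing of the IVS2-705 intron in EGFP; % of control where 0% means no effect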); details: HeLa EGFP-705 splicing reporter, GFP fluorescence, 48 h; series mostly up to 38.3 µM
# Summary of the method: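 HeLa IVS2-705 EGFP reporter cells, 500/well, compound 2 d at 37C; correct splicing yields fluorescent EGFP. Control: 500 nM antisense PNA. Read-out: total peak GFP intensity.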
# [16] = AP1 Signaling Pathway (AID 357); details: ME-180 AP-1-bla reporter, EGF-induced, beta-lactamase ratio, 5 h; at 7.69 µM (top of the series) unless noted
# Summary of the method: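 First, ME-180 AP-1-bla cells were cultured overnight at 37 °C in low-serum Opti-MEM. Next, titrated compounds with EC50 EGF were incubated 5 hours. Finally, CCF4 was added for 2.5 hours and the 460/530 nm ratio recorded.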
# [17] = qHTS Assay for Identification of Small Molecule Agonists for Hypoxia Response Element Signaling Pathway (AID 914; active = well fitted activation curve with a large enough effect in the signal ratio, with a control signal flat, not every such curve was filed as active; the % refers to the signal ratio; note: potency is the fitted concentration of half-maximal effect); details: ME-180 (cervical carcinoma) HRE-bla reporter, beta-lactamase ratio, CoCl2, 17 h; activation: active compounds read high
# Summary of the method: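 HRE-bla ME-180 assay for agonist-like enhancement of an EC50 CoCl2 stimulus: 17 h at 37 degrees Celsius, CCF4 for 2.5 h, ratiometric 460/530 nm signal converted to %Activity and fitted to AC50.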
Compound,Potency [1] [µM],Potency [2],"activity change, negative = inhibition [3]","activity, negative = inhibition [4]",Potency [5] [µM],Potency [6],Potency [7],Potency [8],Potency [9],outcome [10],Potency [11] [µM],Potency [12],Potency [13],Potency [14],outcome [15],"activity change, negative = inhibition [16] [%]",Potency [17]
O=S(=O)(c1ccccc1)N1CCC[C@@]2(CCN(C(c3ccccc3)c3ccccc3)C2)C1,> 11.4,inactive,-29.6%,13.8%,> 46,inactive,3.16 µM (active),inactive,0.631 µM (active),inactive,,,,,,,
Cc1cccc(CNc2cc(-c3ccc(N(C)C)cc3)ncn2)c1,> 11.4,1 µM (active),-5.57%,-19.8%,> 46,inactive,6.31 µM (active),,,inactive,> 46,inactive,3.16 µM (active),inactive,inactive,,
CS(=O)(=O)N1CCC2(CCN(Cc3ccc(C#N)cc3)CC2)CC1,> 11.4,,,3.96%,,inactive,,,,inactive,,inactive,,,,3.08,
O=C(c1cccc(F)c1)N1CCC2(CCCN(Cc3nccs3)C2)CC1,> 11.4,inactive,,5.18%,> 46,inactive,,inactive,,inactive,,inactive,,,,,
COc1cccc(Cn2c(=O)c(-c3cccs3)nc3cnc(N4CCN(C)CC4)nc32)c1,> 11.4,5.01 µM (active),160% [activator] (active),,> 46,,,inactive,,inactive,> 9.22,inactive,,,,,
O=C(Oc1ccccc1)N1CCC2(CC1)CCN(c1ccccn1)CC2,> 11.4,,,-7.33%,> 46,inactive,inactive,,,inactive,,inactive,,,,-11.8,
CCNc1ncc2nc(-c3cc(F)cc(F)c3)c(=O)n(Cc3cccs3)c2n1,> 11.4,5.01 µM (active),,135% [activator] (active),> 46,inactive,,inactive,,inactive,> 9.22,,,,,,0.794 µM (active)
O=C(c1csnn1)N1CCC2(CCCN(c3ccc(-c4ccccc4)cc3)C2)CC1,> 11.4,inactive,-15.8%,1.9%,> 46,inactive,7.94 µM (active),,,inactive,,inactive,,,,,
